The results in this text go back to PubChem BioAssay (NCI).

Each structure is given as a SMILES string. The panel holds about 83,000 compounds, 20% with a hit somewhere; the sample as a whole holds those more often.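 Interpretation: 100, growth as untreated; towards 0, rising growth inhibition; 0, no net growth; 0 to -100, cell death. Compounds scoring below 10 were considered active.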 A number with no mark means an inactive call. Activity calls are given as the source filed them.

Some test systems named below: SR leukemia; RPMI-8226 leukemia; OVCAR-8 ovarian; OVCAR-5 ovarian; OVCAR-4 ovarian; SK-OV-3 ovarian; IGROV1 ovarian; OVCAR-3 ovarian; HS 578T breast; NCI/ADR-RES ovarian; T-47D breast; BT-549 breast; MDA-MB-435 melanoma; SW-620 colon; MCF7 breast; HCT-116 colon; HCC-2998 colon; KM12 colon.
Test in all cases: NCI-60 one-dose screen, 48 h (100 = growth as untreated, 0 = no growth, -100 = all killed)
What all share (conditions): 10 µM

Regarding `CCOC(=O)Cn1nnc(-c2ccc(OCc3ccccc3F)cc2)n1`, the growth with SR leukemia is 35.4%; in the assay on RPMI-8226 leukemia, 90.8%; in the assay with OVCAR-8 ovarian it was 101%; in the assay with OVCAR-5 ovarian, 92.6%; with OVCAR-4 ovarian, 86.4%; with SK-OV-3 ovarian it was 93.5%. Besides, the growth is 87.9% in the assay on IGROV1 ovarian; 100% in the assay on OVCAR-3 ovarian; 81.2% in the assay on HS 578T breast; 57% in the assay with NCI/ADR-RES ovarian; 72.6% in the assay with T-47D breast; 96.9% in the assay with BT-549 breast. Besides, the growth was -2.38% (active) with MDA-MB-435 melanoma; 83.3% in the assay with SW-620 colon; 75.8% in the assay on MCF7 breast; 80.1% in the assay on HCT-116 colon; 100% in the assay with HCC-2998 colon; 75.6% in the assay on KM12 colon.

As to `CC(C)C[C@H](NC(=O)Cn1ccc(Nc2ccccc2)cc1=O)B(O)O`, the growth in the assay on SR leukemia is 4.14% (active); in the assay on RPMI-8226 leukemia, 1.74% (active); with OVCAR-8 ovarian, 54.4%; in the assay on OVCAR-5 ovarian, 33.9%; in the assay with OVCAR-4 ovarian it was 47.5%; with SK-OV-3 ovarian, 51.7%. Besides, the growth with IGROV1 ovarian is 53.4%; in the assay with OVCAR-3 ovarian, -45.4% (active); with HS 578T breast, 28.9%; in the assay with NCI/ADR-RES ovarian, 111%; with T-47D breast, -4.25% (active); in the assay on BT-549 breast it was 9.01% (active). Also, the growth with MDA-MB-435 melanoma was -85.4% (active); with SW-620 colon, 15%; with MCF7 breast, 28.2%; with HCT-116 colon, -6.59% (active); with HCC-2998 colon, 9.37% (active); in the assay with KM12 colon, 36.1%.

For `CCOC(=O)c1sc(Nc2ncccn2)nc1-c1ccccn1`, the growth in the assay on SR leukemia is 62.7%; in the assay on RPMI-8226 leukemia it was 92%; in the assay on OVCAR-8 ovarian it was 85.7%; in the assay on OVCAR-5 ovarian it was 93.1%; in the assay with OVCAR-4 ovarian, 42%; in the assay with SK-OV-3 ovarian it was 76.4%. In addition, the growth in the assay with IGROV1 ovarian is 87.4%; in the assay with OVCAR-3 ovarian, 82.3%; in the assay on HS 578T breast it was 105%; with NCI/ADR-RES ovarian it was 68.6%; in the assay with T-47D breast, 41.8%; in the assay with BT-549 breast, 89.2%. In addition, the growth in the assay on MDA-MB-435 melanoma is 103%; in the assay with SW-620 colon, 95.6%; with MCF7 breast, 7.18% (active); in the assay on HCT-116 colon, 74.2%; in the assay on HCC-2998 colon it was 80.7%; with KM12 colon it was 83%.

On to `CCOC(=O)C(=O)Cc1cccnn1`, for which the growth was 101% in the assay on SR leukemia; 102% in the assay with RPMI-8226 leukemia; 103% in the assay with OVCAR-8 ovarian; 103% in the assay on OVCAR-5 ovarian; 102% in the assay with OVCAR-4 ovarian; 106% in the assay with SK-OV-3 ovarian. The growth in the assay with IGROV1 ovarian was 109%; in the assay on OVCAR-3 ovarian it was 122%; with HS 578T breast, 133%; in the assay on NCI/ADR-RES ovarian it was 104%; in the assay with T-47D breast, 122%; in the assay on BT-549 breast it was 101%. The growth with MDA-MB-435 melanoma is 111%; in the assay on SW-620 colon, 109%; in the assay on MCF7 breast it was 95.3%; in the assay on HCT-116 colon, 102%; in the assay on HCC-2998 colon it was 112%; in the assay on KM12 colon, 108%.

`CCN(CC)CCOC(=O)c1ccc(NC(=O)Nc2cccc(Cl)c2)cc1`: the growth was 96.5% in the assay on SR leukemia; 103% in the assay on RPMI-8226 leukemia; 97.6% in the assay on OVCAR-8 ovarian; 105% in the assay on OVCAR-5 ovarian; 107% in the assay with OVCAR-4 ovarian; 102% in the assay with SK-OV-3 ovarian. Also, the growth is 105% in the assay on IGROV1 ovarian; 97.6% in the assay with OVCAR-3 ovarian; 100% in the assay on HS 578T breast; 97.5% in the assay on NCI/ADR-RES ovarian; 87.1% in the assay on T-47D breast; 92.9% in the assay with BT-549 breast. Besides, the growth in the assay with MDA-MB-435 melanoma is 103%; with SW-620 colon it was 104%; in the assay on MCF7 breast, 95%; in the assay on HCT-116 colon it was 95%; with HCC-2998 colon it was 99.7%; with KM12 colon, 98%.

On to `CC(C)=C1CCC(C)C/C1=N\N=C(N)N` (configuration not stated), for which the growth was 105% in the assay on SR leukemia; 96.7% with RPMI-8226 leukemia; 104% in the assay on OVCAR-8 ovarian; 110% with OVCAR-5 ovarian; 107% in the assay on OVCAR-4 ovarian; 106% with SK-OV-3 ovarian. Besides, the growth in the assay with IGROV1 ovarian was 98.6%; in the assay with OVCAR-3 ovarian it was 113%; in the assay with HS 578T breast it was 105%; in the assay with NCI/ADR-RES ovarian, 101%; with T-47D breast, 97.4%; in the assay on BT-549 breast, 107%. In addition, the growth in the assay on MDA-MB-435 melanoma is 101%; in the assay on SW-620 colon it was 103%; with MCF7 breast it was 92.4%; in the assay with HCT-116 colon it was 102%; in the assay on HCC-2998 colon, 109%; with KM12 colon, 107%.

With `COc1ccc(C2C=C(c3ccc(Cl)c(Cl)c3)N=C3SC(C)=CN32)cc1OC` (configuration not stated), the growth in the assay on SR leukemia is 61.9%; in the assay with RPMI-8226 leukemia, 38.4%; in the assay with OVCAR-8 ovarian, 68.7%; with OVCAR-5 ovarian, 97.1%; with OVCAR-4 ovarian, 72.9%; in the assay with SK-OV-3 ovarian, 109%. In addition, the growth was 72.2% in the assay on IGROV1 ovarian; 60.9% in the assay on OVCAR-3 ovarian; 90.8% with HS 578T breast; 79.4% in the assay with NCI/ADR-RES ovarian; 64% in the assay with T-47D breast; 89.1% with BT-549 breast. Also, the growth in the assay on MDA-MB-435 melanoma was 69.4%; in the assay on SW-620 colon, 85.7%; in the assay with MCF7 breast, 72.8%; in the assay with HCT-116 colon it was 48.8%; in the assay on HCC-2998 colon, 77.8%; in the assay on KM12 colon, 57%.

As to `O=C1NN(c2ccccc2)C(c2cccnc2)=N/C1=C\c1cccnc1`, the growth was 73.6% in the assay with SR leukemia; 83.3% in the assay with RPMI-8226 leukemia; 106% in the assay with OVCAR-8 ovarian; 85.8% in the assay on OVCAR-5 ovarian; 94.3% with OVCAR-4 ovarian; 104% in the assay on SK-OV-3 ovarian. For the same molecule, the growth was 103% in the assay with IGROV1 ovarian; 89.8% in the assay on OVCAR-3 ovarian; 87.1% in the assay with HS 578T breast; 91.2% in the assay on NCI/ADR-RES ovarian; 96.7% in the assay with T-47D breast; 101% in the assay on BT-549 breast. Besides, the growth in the assay with MDA-MB-435 melanoma is 92.4%; in the assay with SW-620 colon it was 110%; in the assay on MCF7 breast it was 92.1%; in the assay with HCT-116 colon, 91.9%; with HCC-2998 colon it was 99%; with KM12 colon, 95%.

With `NC1CCC(Nc2nc(NCc3ccc(-c4ccco4)nc3)c3ncn(C4CCCC4)c3n2)CC1` (configuration not stated), the growth in the assay with SR leukemia is -3.17% (active); in the assay on RPMI-8226 leukemia, -18.3% (active); with OVCAR-8 ovarian, 11.8%; with OVCAR-5 ovarian it was 25.1%; in the assay on OVCAR-4 ovarian, 2.67% (active); with SK-OV-3 ovarian, -0.9% (active). Besides, the growth is 8.71% (active) with IGROV1 ovarian; 1.37% (active) with OVCAR-3 ovarian; 10.7% in the assay on HS 578T breast; 79.5% in the assay on NCI/ADR-RES ovarian; -11.3% (active) in the assay on T-47D breast; -25.7% (active) in the assay with BT-549 breast. Besides, the growth in the assay with MDA-MB-435 melanoma was 11.4%; in the assay on SW-620 colon, 7.93% (active); with MCF7 breast it was 1.09% (active); with HCT-116 colon, 3.79% (active); with HCC-2998 colon, -19% (active); with KM12 colon, 4.05% (active).
